According to PubChem BioAssay:

Assay: RPMI8226 myeloma cell viability, profiling panel, resazurin fluorescence, basal, 24 h, PK04 Diversity Set (AID 1180);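 further: RPMI8826 multiple myeloma cell line at 5000 cells per well; test concentration not given here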
Conditions: higher = more signal

Question: Which z-score does the source give for `COc1ccc([Si](C)(C)[C@H]2[C@H](CC(=O)N3Cc4ccccc4C[C@H]3CO)O[C@@]3(C(=O)N(c4ccccc4)c4ccccc43)[C@@H]2C)cc1` here?
Answer: The z-score was -2.1.

Question: With `CCN(CC)c1ccc(N2CC=CC34O[C@@H]5C=CCCOC(=O)C5[C@H]3C(=O)N(C(C)CO)[C@@H]4C2=O)cc1` (stereo partly specified) as the compound, how does the z-score read?
Answer: The z-score was 0.399.

Question: For `COCCOC(=O)N1C(=O)[C@@]2(c3cc(C#CC4(O)CCCCCC4)ccc31)[C@H](c1ccc(O)cc1)N1[C@H](c3ccccc3)[C@H](c3ccccc3)OC(=O)[C@H]1[C@@H]2C(=O)N1CCCCCCC1`, which z-score is on record?
Answer: The z-score was -0.196.

Question: With `COC(=O)[C@@]1(Cc2ccc(F)cc2)[C@H]2c3cc(C(=O)N(C)C)n(C)c3C[C@H]2CN1C(=O)c1ccccc1` as the compound, how does the z-score read?
Answer: The z-score was -0.521.

Question: With `O=C(NC1CC1)[C@@H]1c2ccccc2C(=O)N(Cc2cc(C(F)(F)F)cc(C(F)(F)F)c2)[C@H]1c1ccc(CO)cc1` as the compound, how does the z-score read?
Answer: Its z-score is 0.51.

Question: Which z-score does the source give for `COc1ccc(C(O)C2C=CC3C(=O)NC(=O)C3N2Nc2ccc(Cl)cc2Cl)c2ccccc12` (stereo unspecified) here?
Answer: The z-score was -1.09.

Question: For `O=C(NCCN1CCOCC1)[C@@H]1c2ccccc2C(=O)N(Cc2ccccc2C(F)(F)F)[C@H]1c1ccc(CO)cc1`, which z-score is on record?
Answer: Its z-score is 1.44.

Question: With `CN(C)CCCCNC(=O)[C@H]1C[C@H]2C(=O)N3CCC[C@H]3C(=O)N2[C@H]1c1cccc(OCCO)c1` as the compound, how does the z-score read?
Answer: The z-score was -0.116.

Question: For `COc1ccc(CCNC(=O)[C@@H]2c3ccccc3C(=O)N(Cc3ccccc3OC)[C@H]2c2ccc(CO)cc2)cc1`, which z-score is on record?
Answer: The z-score was -0.205.

Question: Which z-score does the source give for `CC(C)OC(=O)CC(=O)CC(O)c1cccc([N+](=O)[O-])c1` (stereo unspecified) here?
Answer: Its z-score is 0.083.

Question: Which z-score does the source give for `CCOC(=O)C[C@H]1[C@H](OC(=O)c2cc3ccccc3oc2=O)[C@@H](NC(=O)CC(C)C)c2cc(OCCCO)ccc2N1C(=O)Cc1ccc(OC)cc1` here?
Answer: The z-score was -0.72.
